This is one part of a sample in which hits are shown more often than they occur.
IDE exosite inh = displaces the probe from the exo-site of human IDE; P14735; purified IDE, FL-6b probe fluorescence polarization; active compounds read low; z-score at 20 µM; 6.3% of 17,000 active; AID 1259349;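 active = z-score of -3 or lower, meaning strong loss of probe binding signal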;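 also: His-tagged human IDE residues 42-1019 made in E. coli with 30 nM FL-6b probe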
Each line names hits and unclear results; the compound was inactive in the other large screens.

O=C(C1CCC1)N1CC(=O)N2[C@@H](CO)[C@H](c3ccc(C#CCc4ccccc4)cc3)[C@@H]2C1	none
CCS(=O)(=O)N1CCCCN2[C@H](CO)[C@H](c3ccc(-c4ccccc4F)cc3)[C@H]2C1	none
COc1ccccc1-c1ccc([C@@H]2[C@@H](CO)N(C(=O)C3CCC3)[C@H]2C#N)cc1	IDE exosite inh -6.5
CN(C)CC#Cc1ccc([C@@H]2[C@@H](CO)N3CCCCN(C(=O)CN(C)C)C[C@H]23)cc1	none
CCc1cnc(N2[C@@H](C#N)[C@@H](c3ccc(C4=CCCC4)cc3)[C@@H]2CO)s1	none
O=C(C1CC1)N1CC(=O)N2[C@H](CO)[C@H](c3ccc(C#CC4CCCC4)cc3)[C@H]2C1	none
OC[C@@H]1[C@H](c2ccc(/C=C/c3ccccc3)cc2)[C@@H]2CN(Cc3ccncc3)CCCCN12	IDE exosite inh -8.51
O=C(C1CC1)N1CC(=O)N2[C@H](C1)[C@H](c1ccc(-c3ccccc3F)cc1)[C@@H]2CO	none
CC(=O)NC[C@@H]1[C@@H](c2ccccc2)[C@H](CO)N1C(=O)Cc1cccnc1	none
O=C(N[C@H]1C=C[C@H](CC(=O)N2CCN(c3ccccc3)CC2)O[C@H]1CO)c1ccccc1	none
O=S(=O)(c1cccs1)N1CCCCN2[C@H](CO)[C@H](c3ccc(/C=C/c4ccccc4)cc3)[C@@H]2C1	none
O=C(C1CC1)N1CC(=O)N2[C@H](CO)[C@H](c3ccc(Br)cc3)[C@H]2C1	none
O=C(Cc1ccncc1)NCC[C@@H]1CC[C@@H](NS(=O)(=O)c2ccccc2Cl)[C@@H](CO)O1	none
O=S(=O)(Cc1ccccc1)N1CCCCN2[C@H](C1)[C@@H](c1ccc(-c3ccccc3)cc1)[C@@H]2CO	none
COc1ccc2c3c(n(C)c2c1)[C@@H](CO)N(C(=O)C1CCOCC1)CC31CN(C(=O)Nc2cccc(F)c2)C1	none
O=C(C1CCOCC1)N1CC(=O)N2[C@H](CO)[C@H](c3ccc(C#CC4CC4)cc3)[C@H]2C1	none
Cn1cnc(S(=O)(=O)N2CCCCN3[C@@H](CO)[C@H](c4ccc(-c5ccccc5F)cc4)[C@@H]3C2)c1	none
O=C(CN1CCOCC1)N1CCCCN2[C@H](CO)[C@H](c3ccc(C#Cc4ccccc4)cc3)[C@H]2C1	IDE exosite inh -8.7
COc1ccc(C#Cc2ccc([C@H]3[C@H](CO)N4C(=O)CN(C(=O)NC(C)C)C[C@@H]34)cc2)cc1	none
Cc1ccccc1S(=O)(=O)N1CCCCN2[C@H](CO)[C@H](c3ccc(-c4cncnc4)cc3)[C@H]2C1	none
O=C(c1ccc(F)cc1)N1CCCCN2[C@H](CO)[C@@H](c3ccc(/C=C/c4ccccc4)cc3)[C@@H]2C1	none
CO[C@@H](CN(C)C(=O)c1cnccn1)[C@H](C)CN([C@H](C)CO)S(=O)(=O)c1ccccc1	none
O=C(C1CCC1)N1CC(=O)N2[C@@H](CO)[C@H](c3ccc(-c4ccccc4F)cc3)[C@@H]2C1	none
CS(=O)(=O)N1CCCCN2[C@H](CO)[C@H](c3ccc(C4=CCCC4)cc3)[C@@H]2C1	none
CC(C)CC#Cc1ccc([C@@H]2[C@H](CO)N3C(=O)CN(S(C)(=O)=O)C[C@@H]23)cc1	none
C[C@@H](NC(=O)C[C@H]1C=C[C@H](NS(=O)(=O)c2cccc(F)c2)[C@@H](CO)O1)c1ccccc1	none
CC(C)C#Cc1ccc([C@@H]2[C@H]3CN(C(=O)Cc4ccccc4)CC(=O)N3[C@H]2CO)cc1	none
CN(C)C(=O)c1ccc(-c2ccc(C3[C@@H]4CN(Cc5nccs5)C[C@H]3N4)cc2)cc1 (stereo not given in full)	none
COc1ccccc1-c1ccccc1[C@@H]1[C@H](C#N)N(C(=O)C2CCC2)[C@H]1CO	none
COc1ccc(-c2ccc([C@H]3[C@@H](CO)N4C(=O)CNC[C@H]34)cc2)cc1	IDE exosite inh -3.2
CCCN(C[C@H]1[C@H](c2ccccc2)[C@@H](CO)N1C(C)=O)C(=O)NC(C)C	none
O=C(c1cccc(F)c1)N1CC(=O)N2[C@H](C1)[C@H](c1ccc(-c3ccccc3)cc1)[C@@H]2CO	none
CS(=O)(=O)N1CCCCN2[C@H](CO)[C@H](c3ccc(Br)cc3)[C@@H]2C1	none
O=C(NC1CCCCC1)N1CC(=O)N2[C@H](CO)[C@H](c3ccc(/C=C/c4ccccc4)cc3)[C@H]2C1	IDE exosite inh -6.7
COc1ccccc1-c1ccc([C@H]2[C@@H](CO)N(C(=O)C3CC3)[C@H]2C#N)cc1	none
CC(C)NC(=O)N1CC(=O)N2[C@H](C1)[C@@H](c1ccc(/C=C/c3ccccc3)cc1)[C@@H]2CO	none
CC(C)NC(=O)Nc1ccc2c(c1)C(=O)N(C)[C@@H]1CC[C@H](CC(=O)NCc3ccc(F)cc3)O[C@H]1CO2	none

Screening results (PubChem)
